# Assay results reported in PubChem BioAssay (EPA / NIEHS).
# Calls of active or inactive are those of the source. Rule for the calls: active = hit-call score of the fitted dose curve at least 0.9, where 1 is the maximum; inactive = score below 0.9.
# Read-out: Matrix Metallopeptidase 9 (MMP9), MMP9 (gene 4318)
# Assay: BSK_KF3CT_MMP9: BioMAP Diversity Plus: KF3CT Assay for Matrix Metallopeptidase 9 (MMP9) Biomarker Activity (AID 2283074)
# Settings: primary human keratinocytes with fibroblasts; actives raise or lower the signal
# Protocol: BSK_KF3CT is a cell-based, multiplexed-readout assay that uses keratinocytes and foreskin fibroblasts, a human skin primary cell co-culture, with measurements taken at 24 hours after chemical dosing in a 96-well plate.BSK_KF3CT_MMP9 is an assay component measured in the BSK_KF3CT assay. It measures MMP-9 antibody related to regulation of gene expression using ELISA technology.Data from the assay component BSK_KF3CT_MMP9 was analyzed into 1 assay endpoint. This assay endpoint, BSK_KF3CT_MMP9, was analyzed with bidirectional fitting relative to DMSO as the negative control and baseline of activity. Using a type of binding reporter, gain or loss-of-signal activity can be used to understand changes in the signaling as they relate to the gene MMP9. Furthermore, this assay endpoint can be referred to as a primary readout, because this assay has produced multiple assay endpoints where this one serves a signaling function. To generalize the intended target to other relatable targets, this assay endpoint is annotated to the protease intended target family, where the subfamily is matrix metalloproteinase.
# The levels of cell surface (or secreted, indicated by the prefix "s") biomarker endpoints were measured by ELISA. Overt cytotoxicity to cells in confluent adherent cultures (all systems other than the BT system) was assessed by measuring total protein levels using sulforhodamine B (SRB) staining in parallel cultures at the time of biomarker measurements, indicated as SRB endpoints. For proliferation assays for adherent cell types, individual cell types are cultured at sub-confluence and relative cell numbers quantified by SRB staining at time points optimized for each system (48 h: 3C and CASM3C systems; 72 h: BT and HDF3CGF systems; 96 h: SAg system). SRB was performed by staining cells with 0.1% SRB after fixation with 10% TCA and reading wells at 560 nm.Viability and proliferation of PBMC (T cells) was quantified by Alamar Blue reduction for the SAg and BT systems. For PBMC viability (referred to as PBMC Cytotoxicity within the assay endpoint names), cells were plated (75,000/well in a 96-well plate) and then chemical samples added for 1 h before addition of activators, SEB and TSST-1 (20 ng/mL final concentration each). Cells were incubated for 90 h. Then, Alamar Blue (20 uL/well) (Invitrogen, Cat DAL1100) was added for 6 h, and the plates were read with a fluorescence microplate reader at 546/580 nm (excitation/emission). For PBMC proliferation, cells were plated and activated as above but incubated for only 16 h prior to addition of Alamar Blue. Plates were read after 6 h.
Structure (SMILES),outcome,AC50
CCOc1cccc(C2(N3CCN(c4ccccc4)CC3)CCC(C)CC2)c1 (stereo not given),inactive,–
CCCCCCCCCCCCCN1CC(C)OC(C)C1 (stereo not given),inactive,–
c1ccc(C2CO2)cc1 (stereo not given),inactive,–
Cc1cc(N=Nc2ccccc2C)ccc1N,–,19.9 µM (active)
Brc1ccc(Oc2ccccc2)cc1,inactive,–
CC(C)(O)c1cnn2c(-c3ccc(F)c(-c4c(F)cccc4C#N)c3)cnc2n1,–,34.6 µM (active)
CCCSC(=O)N(CCC)CCC,inactive,–
Nc1ccc(Cl)cc1N,–,8.99 µM (active)
[Cl-].[Cl-].[Hg+2],–,13.5 µM (active)
OCCOCCO,inactive,–
[O-][Cl+]O,inactive,–
Cc1ccc(N=C=O)cc1N=C=O,inactive,–
COc1cc(C=O)cc2c1[C@H](COC(N)=O)[C@]1(OC(C)=O)ON2C[C@H]2[C@@H]1N2C(C)=O,–,2.07 µM (active)
COP(=S)(OC)SCN1C(=O)c2ccccc2C1=O,inactive,–
Oc1ccc2ccc3cccc4ccc1c2c34,–,15.3 µM (active)
CC(O)CCO (stereo not given),inactive,–
CC(C)N(Cc1ccccc1)C(=O)C(C)(C)C,inactive,–
O=C1CCCO1,inactive,–
ClC1=C(Cl)C2(Cl)C3C(Cl)C=CC3C1(Cl)C2(Cl)Cl (stereo not given),–,13.8 µM (active)
Cc1ccc([N+](=O)[O-])cc1,inactive,–

Structure (SMILES),outcome,AC50
O=[N+]([O-])c1ccc(Oc2ccc(Cl)cc2Cl)cc1,–,8.09 µM (active)
C[N+](C)(C)CC1CO1 (stereo not given),inactive,–
CN(C)C(=O)Nc1ccc(Cl)cc1,inactive,–
Cn1cc(-c2ccccc2)c(=O)c(-c2cccc(C(F)(F)F)c2)c1,inactive,–
COC(=O)c1ccccc1N,inactive,–
CCCCCCCCn1sccc1=O,–,12.4 µM (active)
CC(C)(OOC(C)(C)c1ccccc1)c1ccccc1,inactive,–
Nc1cc(Cl)cc(C(=O)O)c1Cl,inactive,–
CCC[CH2][Sn]([Cl])([CH2]CCC)[CH2]CCC,–,0.292 µM (active)
CCCCC(CC)COC(=O)c1ccc(C(=O)OCC(CC)CCCC)c(C(=O)OCC(CC)CCCC)c1 (stereo not given),inactive,–
CC(C)(C)OOC(C)(C)CCC(C)(C)OOC(C)(C)C,inactive,–
Clc1ccccc1Cl,inactive,–
CCC(C)c1ccc(O)cc1 (stereo not given),inactive,–
c1ccc2c(c1)oc1ccccc12,inactive,–
Clc1ccc(Cl)c(Cl)c1,inactive,–
Nc1ccc([N+](=O)[O-])cc1,inactive,–
N#CC(Br)(Br)C(N)=O,inactive,–
Oc1ccccc1Cl,inactive,–
Cc1cccc(N)c1N,inactive,–
CS(=O)(=O)NC(=O)c1cc(Oc2ccc(C(F)(F)F)cc2Cl)ccc1[N+](=O)[O-],inactive,–
